Source: PubChem (several laboratories)
Hits are enriched below; roughly 4.7% of the tested compounds scored in any of these assays.
TWEAK-Fn14 inh = inhibitors of TWEAK-Fn14 interaction signaling; AID 1159606; 2% of 360,000 active; inhibition, % at 10 µM; TWEAK-stimulated Fn14 reporter cells, luciferase luminescence, 8 h; in the data active = inhibition above about 50%
HSF1 inh = HSF1 inhibition; NIH3T3-HGL HSE-luciferase, MG132-induced, luminescence 8 h; hits give low values; activity change, negative = inhibition, % at 7.5 µM (by protocol); 0.77% of 300,000 active; AID 2098;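 active = more than half of replicate wells show activity change below -50%, luminescence cut by over half; inconclusive = some wells, but at most half, below -50%; inactive = no replicate well below -50%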;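 note: luciferase reports HSF-1 transcriptional activity via heat shock element; 0% = median of DMSO wells and -100% = zero luminescence signal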
HSF-1 act = increases HSF-1 driven luciferase reporter signal. NIH3T3-HGL HSF-1 luciferase reporter, MG132, 8 h; 100% = twice DMSO control signal. activation, % at 9 µM. 1.7% of 300,000 active. AID 504408;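 active = mean replicate activation of at least 50% with a set share of replicates each reaching 50%; inconclusive = only one of those two conditions met; inactive = mean below 50% and too few replicates reaching it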;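 note: 0% = median of the neutral control wells and 100% = twice that signal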
LMP1 NFkB inh = reduces LMP1-driven NF-kappaB luciferase signal; AID 504558; 0.69% of 350,000 active; LMP1-induced NF-kappaB luciferase reporter cells, luminescence; inhibition, % at 12.5 µM; in the data active = inhibition above about 41%; inconclusive = no clear call, values can overlap the other calls;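 note: 0% = neutral control wells and 100% = reference inhibitor control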
HSP90 inh = inhibitors of HSP90 luciferase refolding in rabbit reticulocyte lysate. 0.91% of 290,000 active. luciferase refolding luminescence, 3 h. inhibition, % at 5.6 µM. AID 1789;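 active = inhibition above the screen-wide mean plus 3 SD, computed separately per campaign, cut at about 16% in these data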;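 note: 0% = DMSO wells and 100% = 60 µM geldanamycin wells; inhibitors lower the luminescence because luciferase stays unfolded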
TROY NFkB inh = TROY signaling inhibition; AID 1347056; 0.98% of 360,000 active; inhibition, % at 10 µM; Q293 LMP1-TROYcd NF-kB luciferase reporter, 4 h;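 active = compounds whose plate-normalised and pattern-corrected inhibition of the luciferase reporter signal at the single screening dose is 50% or more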
* marks the source's active call; other numbers are inactive results; ? = inconclusive; · = not tested or not shown; ! = a repeat was not active.

SMILES	TWEAK-Fn14 inh	HSF1 inh	HSF-1 act	LMP1 NFkB inh	HSP90 inh	TROY NFkB inh
Cc1ccc(CN2CC(N3CCN(CC4CC4)CC3)CS2(=O)=O)cc1 (stereo not given)	1	·	·	·	·	-1
COc1nn(-c2ccccc2)c(=O)c(Cl)c1Cl	99*	-93*	-94	1	-5	74*
CCOC(=O)c1nn(-c2ccc(C)cc2)cc1C(=O)c1ccccc1	11	39	59*	-52	3	-47
COC(=O)c1cc(NC2c3ccccc3C(=O)N2CCN2CCOCC2)cc(C(=O)OC)c1 (stereo not given)	7	1	5	-5	-2	-3
Cc1ccc(N2CC(C(=O)Nc3nc4ccc(S(C)(=O)=O)cc4s3)CC2=O)cc1 (stereo not given)	13	-80*	-84	-1	-3	-3
C(=N\Nc1nc2ccccc2s1)/c1ccco1	24	41	65*	-8	6	-34
COc1cccc(/C=N/NC(=S)NC2CC3CC2C2C=CCC32)c1O (stereo not given)	-14	81	105*	-5	-3	-28
COc1ccc2cc(C[C@@H]3CC[C@@H](CNC(N)=O)O3)ccc2c1	-29	·	·	-19	·	-41
O=C1CCC(=O)N1CN(C(=O)c1ccco1)c1ccc(Cl)c(Cl)c1	-4	-5	3	6	1	-13
Cc1ccc(-c2cn(S(=O)(=O)c3cccc4nsnc34)nc2N)cc1	11	6	2	-5	3	5
COC(=O)Nc1[nH]ncc1[N+](=O)[O-]	-45	-12	-5	-3	2	-5
OC[C@H]1O[C@@H](c2nc3ccc(-c4nc(-c5cccs5)no4)cc3[nH]2)C[C@@H]1O	24	·	·	·	·	47
COc1ccc(-c2nn(-c3ccccc3)cc2/C=N/NC(=O)c2ccc(Br)o2)cc1	94*	10	9	-33	-1	76*
Clc1ccc(OCc2nc(-c3ccncc3)no2)c(Br)c1	4	52	85*	-56	-1	-6
CCC1CSC(Nc2ccc(C(=O)/C=C/c3ccc(OC)c(OC)c3)cc2)=N1 (stereo not given)	74*	0	16	20	3	47
C[C@@H]1C[C@H]2[C@@H]3C[C@H](F)C4=CC(=O)C=C[C@]4(C)[C@@]3(F)[C@@H](O)C[C@]2(C)[C@@]1(O)C(=O)COC(=O)C(C)(C)C	1	-48	-55	18	-2	22
CCCCN(CCCNC(=O)c1ccc2c(c1)NC(=O)CN2C)c1ccccc1	108*	·	·	-31	·	90*
COC(=O)CCC(=O)NNC(=O)c1cccc(Br)c1	-3	-67*	-73	0	-1	-4
COc1ccc(NC(C)=O)cc1S(=O)(=O)Nc1ccc2c(c1)OCCO2	57*	-24	-17	-4	-2	53*
CC1(C(=O)NCc2ccccc2Br)CCN1Cc1ccc(-c2ccccc2)o1 (stereo not given)	14	·	·	·	·	45
O=C(NOCc1ccccc1)c1ccc(Cl)cc1	66*	·	·	32	·	30
CN(Cc1cn(Cc2cccc(Cl)c2)nn1)C1CN(Cc2cn(Cc3cccc(Cl)c3)nn2)S(=O)(=O)C1 (stereo not given)	-12	·	·	·	·	8
Cn1ccc2c(-c3ccc4c(c3)OCCO4)cc3c(c21)C1CCC3C1 (stereo not given)	0	·	·	·	·	7
COc1cccc(Nc2nc(C(N)Cc3ccc(Cl)cc3)cs2)n1 (stereo not given)	-6	·	·	·	·	-24
N#C/C(=C\C=C\c1ccccc1[N+](=O)[O-])C(=O)NCc1ccccc1	88*	56	94*	-82	5	26
SMILES	TWEAK-Fn14 inh	HSF1 inh	HSF-1 act	LMP1 NFkB inh	HSP90 inh	TROY NFkB inh
COC(=O)c1ccc(COc2ccc(/C=N/Nc3cccc(C(=O)O)c3)cc2)cc1	22	7	9	-7	23*	-17
CC(C)(C)C(=O)NC(NC(=S)Nc1sc2c(c1C#N)CCCC2)C(Cl)(Cl)Cl (stereo not given)	-9	3	31	1	-1	59*
Nc1nc(SCC(=O)Nc2ccc([N+](=O)[O-])cc2Br)n[nH]1	9	20	58*	14	3	-14
Cc1ccc(-n2cc(CN3CCN(Cc4nccn4C)CC3)c(-c3cccc(C)c3)n2)cc1	-48	28	51*	-9	-1	-28
Cc1cc(C)n2cc(CSc3ccc(Cl)cc3)nc2n1	-21	6	8	-8	4	-2
CCCc1nnc(SCC(=O)Nc2ccc(OCC)cc2)n1N	100*	2	15	0	3	-1
CCOC(=O)C(=O)Nc1ccc(F)cc1	7	5	-6	-23	-3	16
Cc1ccc(N(CCCCN2C(=O)c3ccccc3C2=O)C(=O)c2cccc([N+](=O)[O-])c2)cc1	-18	35	70*	-5	2	8
O=C(N/N=C/c1ccc2c(c1)OCO2)c1ccc2c(c1)OCO2	10	2	6	-17	1	-53
COc1ccc(-n2c(C)c(C(C)=O)c3cc(OC(C)=O)ccc32)cc1	84*	-45	-55	60*	-6	52*
CC(=O)c1c(C)[nH]c(C(=O)OCC(=O)NCc2ccccc2)c1C	25	·	·	4	·	-1
NC(=O)OCC(COC(N)=O)c1ccccc1	14	-4	-10	68*!	-2	7
Cc1cnc(CNC(=O)c2csc([C@@H]3O[C@H](CO)[C@H](O)[C@H](O)[C@H]3O)n2)cn1	5	·	·	·	·	2
COc1cccc(CNc2nc3cc(-c4cccc(OC)c4)sc3c(=O)n2C)c1	-26	·	·	·	·	-1
NCCCCCc1nnc(SCC(=O)c2ccc(Cl)cc2)o1	-9	30	58*	6	1	7
Oc1c(Cl)cc(CN2CCOCC2)c2cccnc12	13	·	·	7	·	-14
CCn1nc([N+](=O)[O-])c(C(C#N)c2nc3cc(C(F)(F)F)ccc3s2)c(Cl)c1=O (stereo not given)	-12	57	64*	7	3	65*
COc1ccc2cc(C(N)=O)c(=Nc3ccccc3)oc2c1	72*	3	5	10	0	14
CCOC(=O)Cc1nnc2c(Nc3ccccc3F)nc3nonc3n12	-29	-74*	-79	10	10	28
CCc1c(C)nc2ccc(Br)cc2c1SCCC#N	79*	?	-51	26	1	48
C=CCn1c(SCc2cc([N+](=O)[O-])cc3c2OCOC3)nc2cc(C(=O)O)ccc2c1=O	-39	29	63*	1	3	16
CCN(CC)Cc1c(O)ccc2cc(-c3nc4ccccc4n3C)c(=O)oc12	17	25	68*	10	-2	35
Cc1cc(NC(=O)c2csc([C@@H]3O[C@H](CO)[C@H](O)[C@H](O)[C@H]3O)n2)n(C)n1	1	·	·	·	·	-2
O=C(/C=C/Nc1ccccc1F)c1cccs1	64*	20	?	13	-5	-14
C[C@H](CO)N1C[C@H](C)[C@@H](CN(C)S(=O)(=O)c2ccccc2)Oc2c(NC(=O)Nc3ccc(C(F)(F)F)cc3)cccc2C1=O	8	·	·	3	·	34
